{"source": "the supplement of paper PMC11006884", "note": "Targets with a hit are over-represented here; the source holds about 6,500 in all. About 2% of all pairs of compound and target were hits."}
{"compound": "COC(=O)C#Cc1ccccc1 [methyl 3-phenylpropiolate]", "test": "log2 ratio of iodoacetamide-alkyne labeling of the cysteine site, DMSO over compound (competition); higher = stronger covalent engagement of the cysteine by the compound, active = 1 or more", "settings": "500 µM; treatment time 1 h; system: HEK293T cell lysate", "procedure,_shortened": "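Reporter intensities give each cysteine's log2 competition ratio as the mean of control channels over the mean of compound channels. The samples were HEK293T lysate (2 mg/mL) given vehicle or electrophile (500 µM, 1 h, ambient temperature), then iodoacetamide alkyne (1 h), followed by click coupling to sCIP-TMT reagents, pooling, trypsin digestion overnight at 37 °C, streptavidin enrichment, acid elution, Orbitrap Eclipse LC-MS/MS with FAIMS and FragPipe quantification. Duplicate channels and three replicates were run, and cysteines quantified in only one replicate were discarded.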"}
{"target": "ANAPC1 C1412 (UniProt Q9H1A4)", "log2 ratio of iodoacetamide-alkyne labeling": "0.0508 (inactive)"}
{"target": "TRIM33 C153 (UniProt Q9UPN9)", "log2 ratio of iodoacetamide-alkyne labeling": "0.274 (inactive)"}
{"target": "UniProt Q9NWR8_C324", "log2 ratio of iodoacetamide-alkyne labeling": "1.65 (active)"}
{"target": "ANKFY1 C675 (UniProt Q9P2R3)", "log2 ratio of iodoacetamide-alkyne labeling": "0.216 (inactive)"}
{"target": "ANKFY1 C460 (UniProt Q9P2R3)", "log2 ratio of iodoacetamide-alkyne labeling": "1.44 (active)"}
{"target": "CPSF3 C655 (UniProt Q9UKF6)", "log2 ratio of iodoacetamide-alkyne labeling": "0.293 (inactive)"}
{"target": "UniProt Q9Y3D0_C93", "log2 ratio of iodoacetamide-alkyne labeling": "0.0692 (inactive)"}
{"target": "RNF126 C229 (UniProt Q9BV68)", "log2 ratio of iodoacetamide-alkyne labeling": "-0.457 (inactive)"}
{"target": "SMC4 C190 (UniProt Q9NTJ3)", "log2 ratio of iodoacetamide-alkyne labeling": "0.109 (inactive)"}
{"target": "NOSIP C185 (UniProt Q9Y314)", "log2 ratio of iodoacetamide-alkyne labeling": "0.25 (inactive)"}
{"target": "UniProt Q9NWY4_C17", "log2 ratio of iodoacetamide-alkyne labeling": "0.873 (inactive)"}
{"target": "ALG5 C194 (UniProt Q9Y673)", "sequence (Q9Y673 whole entry)": "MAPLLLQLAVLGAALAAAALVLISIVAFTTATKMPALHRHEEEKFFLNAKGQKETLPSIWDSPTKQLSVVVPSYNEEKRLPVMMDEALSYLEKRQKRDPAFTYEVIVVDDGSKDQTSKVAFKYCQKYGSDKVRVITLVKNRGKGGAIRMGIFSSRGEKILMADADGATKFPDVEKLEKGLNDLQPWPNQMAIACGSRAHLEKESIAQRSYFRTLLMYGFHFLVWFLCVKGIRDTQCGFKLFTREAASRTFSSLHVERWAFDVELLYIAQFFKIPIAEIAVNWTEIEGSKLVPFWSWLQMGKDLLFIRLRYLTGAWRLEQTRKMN", "log2 ratio of iodoacetamide-alkyne labeling": "0.233 (inactive)"}
{"target": "UniProt Q9BYG3_C237", "log2 ratio of iodoacetamide-alkyne labeling": "0.515 (inactive)"}
{"target": "MDN1 C271 (UniProt Q9NU22)", "log2 ratio of iodoacetamide-alkyne labeling": "0.728 (inactive)"}
{"target": "MRPS18C C90 (UniProt Q9Y3D5)", "log2 ratio of iodoacetamide-alkyne labeling": "0.167 (inactive)"}
{"target": "UniProt Q9NQG6_C111", "log2 ratio of iodoacetamide-alkyne labeling": "0.389 (inactive)"}
{"target": "ASPSCR1 C224 (UniProt Q9BZE9)", "log2 ratio of iodoacetamide-alkyne labeling": "1.02 (active)"}
{"target": "NOL6 C1034 (UniProt Q9H6R4)", "log2 ratio of iodoacetamide-alkyne labeling": "1.81 (active)"}
{"target": "CPSF2 C765 (UniProt Q9P2I0)", "log2 ratio of iodoacetamide-alkyne labeling": "1.01 (active)"}
{"target": "RRBP1 C892 (UniProt Q9P2E9)", "log2 ratio of iodoacetamide-alkyne labeling": "0.291 (inactive)"}
{"target": "JMJD4 C101 (UniProt Q9H9V9)", "log2 ratio of iodoacetamide-alkyne labeling": "0.898 (inactive)"}
{"target": "DDX52 C536 (UniProt Q9Y2R4)", "log2 ratio of iodoacetamide-alkyne labeling": "0.566 (inactive)"}
{"target": "TELO2 C367 (UniProt Q9Y4R8)", "log2 ratio of iodoacetamide-alkyne labeling": "0.0485 (inactive)"}
{"target": "EIF2B3 C64 (UniProt Q9NR50)", "log2 ratio of iodoacetamide-alkyne labeling": "0.548 (inactive)"}
{"target": "ZDBF2 C628 (UniProt Q9HCK1)", "log2 ratio of iodoacetamide-alkyne labeling": "0.47 (inactive)"}
{"target": "GPHN C419 (UniProt Q9NQX3)", "log2 ratio of iodoacetamide-alkyne labeling": "0.38 (inactive)"}
{"target": "PRPF19 C230 (UniProt Q9UMS4)", "log2 ratio of iodoacetamide-alkyne labeling": "0.231 (inactive)"}
{"target": "POLDIP2 C143 (UniProt Q9Y2S7)", "sequence (Q9Y2S7 whole entry)": "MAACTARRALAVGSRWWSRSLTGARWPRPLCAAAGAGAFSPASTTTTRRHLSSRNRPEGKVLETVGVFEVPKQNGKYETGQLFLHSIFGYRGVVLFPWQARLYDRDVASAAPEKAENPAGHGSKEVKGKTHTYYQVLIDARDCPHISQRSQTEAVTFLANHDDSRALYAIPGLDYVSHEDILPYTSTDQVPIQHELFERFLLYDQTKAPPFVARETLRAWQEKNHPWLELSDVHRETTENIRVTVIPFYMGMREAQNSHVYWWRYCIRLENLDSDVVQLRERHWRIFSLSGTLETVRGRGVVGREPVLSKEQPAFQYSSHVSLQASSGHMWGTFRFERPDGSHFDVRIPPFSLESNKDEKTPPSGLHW", "log2 ratio of iodoacetamide-alkyne labeling": "0.786 (inactive)"}
{"target": "NAT10 C489 (UniProt Q9H0A0)", "sequence (Q9H0A0 whole entry, looked up)": "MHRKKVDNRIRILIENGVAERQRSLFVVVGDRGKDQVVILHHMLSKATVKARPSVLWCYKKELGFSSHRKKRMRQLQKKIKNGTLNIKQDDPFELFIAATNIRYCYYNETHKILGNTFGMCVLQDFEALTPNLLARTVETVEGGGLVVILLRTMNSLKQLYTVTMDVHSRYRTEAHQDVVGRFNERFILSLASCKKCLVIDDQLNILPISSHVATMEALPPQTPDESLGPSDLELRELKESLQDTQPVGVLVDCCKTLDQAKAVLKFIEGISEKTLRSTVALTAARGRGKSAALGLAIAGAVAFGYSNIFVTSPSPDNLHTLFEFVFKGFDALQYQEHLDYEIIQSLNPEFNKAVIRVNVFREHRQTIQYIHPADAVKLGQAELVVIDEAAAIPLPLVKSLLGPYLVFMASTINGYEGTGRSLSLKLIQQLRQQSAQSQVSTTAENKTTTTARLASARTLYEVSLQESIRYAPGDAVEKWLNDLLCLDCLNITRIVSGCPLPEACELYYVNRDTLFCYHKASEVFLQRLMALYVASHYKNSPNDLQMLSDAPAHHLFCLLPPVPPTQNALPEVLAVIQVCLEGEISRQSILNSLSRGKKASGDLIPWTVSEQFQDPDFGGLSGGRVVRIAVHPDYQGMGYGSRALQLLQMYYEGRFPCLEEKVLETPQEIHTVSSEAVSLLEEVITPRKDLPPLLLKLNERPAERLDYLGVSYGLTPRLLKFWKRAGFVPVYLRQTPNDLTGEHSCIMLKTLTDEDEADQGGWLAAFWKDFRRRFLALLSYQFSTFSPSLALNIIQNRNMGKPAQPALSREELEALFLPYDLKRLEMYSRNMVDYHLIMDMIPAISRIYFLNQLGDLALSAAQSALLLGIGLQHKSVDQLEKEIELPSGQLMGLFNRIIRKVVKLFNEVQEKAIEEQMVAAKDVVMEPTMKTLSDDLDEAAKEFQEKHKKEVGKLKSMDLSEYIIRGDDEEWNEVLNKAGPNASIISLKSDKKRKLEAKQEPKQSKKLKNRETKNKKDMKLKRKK", "log2 ratio of iodoacetamide-alkyne labeling": "0.0616 (inactive)"}
{"target": "SAMHD1 C80 (UniProt Q9Y3Z3)", "log2 ratio of iodoacetamide-alkyne labeling": "0.175 (inactive)"}
{"target": "RCC2 C428 (UniProt Q9P258)", "log2 ratio of iodoacetamide-alkyne labeling": "0.696 (inactive)"}
{"target": "MDN1 C43 (UniProt Q9NU22)", "log2 ratio of iodoacetamide-alkyne labeling": "1.32 (active)"}
{"target": "PRR12 C322 (UniProt Q9ULL5)", "sequence (Q9ULL5 whole entry, looked up)": "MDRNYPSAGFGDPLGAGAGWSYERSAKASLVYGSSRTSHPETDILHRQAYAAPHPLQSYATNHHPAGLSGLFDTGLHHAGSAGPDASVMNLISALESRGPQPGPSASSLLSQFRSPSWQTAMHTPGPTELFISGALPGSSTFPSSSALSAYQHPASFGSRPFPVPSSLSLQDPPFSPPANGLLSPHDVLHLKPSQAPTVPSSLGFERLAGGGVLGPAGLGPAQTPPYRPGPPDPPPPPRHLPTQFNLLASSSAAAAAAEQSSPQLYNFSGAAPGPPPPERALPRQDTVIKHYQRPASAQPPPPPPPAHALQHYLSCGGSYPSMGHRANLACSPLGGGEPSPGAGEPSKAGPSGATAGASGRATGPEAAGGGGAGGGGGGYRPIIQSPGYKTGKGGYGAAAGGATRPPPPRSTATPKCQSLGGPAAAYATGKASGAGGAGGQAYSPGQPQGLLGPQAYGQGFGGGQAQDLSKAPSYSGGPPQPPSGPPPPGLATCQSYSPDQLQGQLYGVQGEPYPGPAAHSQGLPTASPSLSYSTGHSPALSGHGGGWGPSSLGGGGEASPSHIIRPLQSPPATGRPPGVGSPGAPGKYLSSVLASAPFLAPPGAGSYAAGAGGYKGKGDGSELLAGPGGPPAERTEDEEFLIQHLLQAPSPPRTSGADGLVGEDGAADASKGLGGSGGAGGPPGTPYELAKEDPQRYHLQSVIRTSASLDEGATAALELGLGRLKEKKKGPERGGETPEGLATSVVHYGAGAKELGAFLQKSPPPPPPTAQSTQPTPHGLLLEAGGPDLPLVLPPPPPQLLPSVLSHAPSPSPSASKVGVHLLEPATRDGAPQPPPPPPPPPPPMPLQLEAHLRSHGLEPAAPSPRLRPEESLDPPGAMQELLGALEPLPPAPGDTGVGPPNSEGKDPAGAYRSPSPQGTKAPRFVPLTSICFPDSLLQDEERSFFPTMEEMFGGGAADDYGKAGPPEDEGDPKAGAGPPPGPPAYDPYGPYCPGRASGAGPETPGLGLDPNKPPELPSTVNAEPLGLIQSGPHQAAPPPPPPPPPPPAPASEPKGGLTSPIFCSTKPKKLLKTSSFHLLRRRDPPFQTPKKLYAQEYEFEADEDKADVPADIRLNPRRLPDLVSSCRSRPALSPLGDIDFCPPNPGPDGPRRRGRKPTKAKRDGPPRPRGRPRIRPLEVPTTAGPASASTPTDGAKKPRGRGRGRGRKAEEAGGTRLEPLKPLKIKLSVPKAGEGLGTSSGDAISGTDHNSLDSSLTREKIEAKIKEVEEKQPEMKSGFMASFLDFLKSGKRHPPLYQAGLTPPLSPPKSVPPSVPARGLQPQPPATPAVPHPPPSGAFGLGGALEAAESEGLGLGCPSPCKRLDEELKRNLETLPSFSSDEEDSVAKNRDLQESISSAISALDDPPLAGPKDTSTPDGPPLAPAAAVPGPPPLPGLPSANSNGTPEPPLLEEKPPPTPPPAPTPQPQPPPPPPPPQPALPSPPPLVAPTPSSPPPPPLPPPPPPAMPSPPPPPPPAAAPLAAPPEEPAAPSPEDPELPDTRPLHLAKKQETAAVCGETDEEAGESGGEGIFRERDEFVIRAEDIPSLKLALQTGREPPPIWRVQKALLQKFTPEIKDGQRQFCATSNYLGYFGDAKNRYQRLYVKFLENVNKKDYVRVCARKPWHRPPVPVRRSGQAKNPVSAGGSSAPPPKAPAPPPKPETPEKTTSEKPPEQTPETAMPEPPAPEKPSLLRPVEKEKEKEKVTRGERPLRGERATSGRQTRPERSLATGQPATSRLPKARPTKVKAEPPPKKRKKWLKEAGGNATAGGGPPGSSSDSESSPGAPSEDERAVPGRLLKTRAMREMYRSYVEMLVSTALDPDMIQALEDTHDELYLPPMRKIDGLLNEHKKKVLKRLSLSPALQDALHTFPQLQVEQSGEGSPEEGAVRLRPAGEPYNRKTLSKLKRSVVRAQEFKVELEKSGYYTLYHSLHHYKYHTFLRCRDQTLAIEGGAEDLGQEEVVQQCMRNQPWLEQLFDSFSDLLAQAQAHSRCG", "log2 ratio of iodoacetamide-alkyne labeling": "0.259 (inactive)"}
{"target": "UniProt Q9P260_C624", "log2 ratio of iodoacetamide-alkyne labeling": "0.299 (inactive)"}
{"target": "DLGAP4 C736 (UniProt Q9Y2H0)", "log2 ratio of iodoacetamide-alkyne labeling": "0.69 (inactive)"}
{"target": "TNKS1BP1 C1337 (UniProt Q9C0C2)", "log2 ratio of iodoacetamide-alkyne labeling": "1.01 (active)"}
{"target": "IKBKG C347 (UniProt Q9Y6K9)", "sequence (Q9Y6K9 whole entry)": "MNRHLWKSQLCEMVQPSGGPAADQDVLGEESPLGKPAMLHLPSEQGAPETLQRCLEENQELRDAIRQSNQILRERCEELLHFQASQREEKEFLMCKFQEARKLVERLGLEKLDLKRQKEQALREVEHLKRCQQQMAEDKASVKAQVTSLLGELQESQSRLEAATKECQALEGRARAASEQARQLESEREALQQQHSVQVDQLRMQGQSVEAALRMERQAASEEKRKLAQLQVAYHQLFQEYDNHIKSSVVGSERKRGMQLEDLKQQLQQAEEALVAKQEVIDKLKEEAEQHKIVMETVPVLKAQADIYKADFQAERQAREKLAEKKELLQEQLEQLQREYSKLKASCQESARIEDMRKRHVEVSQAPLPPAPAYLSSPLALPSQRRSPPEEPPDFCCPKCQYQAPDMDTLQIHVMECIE", "log2 ratio of iodoacetamide-alkyne labeling": "0.397 (inactive)"}
{"target": "BCLAF1 C688 (UniProt Q9NYF8)", "log2 ratio of iodoacetamide-alkyne labeling": "0.524 (inactive)"}
{"target": "KIF3A C621 (UniProt Q9Y496)", "sequence (Q9Y496 whole entry)": "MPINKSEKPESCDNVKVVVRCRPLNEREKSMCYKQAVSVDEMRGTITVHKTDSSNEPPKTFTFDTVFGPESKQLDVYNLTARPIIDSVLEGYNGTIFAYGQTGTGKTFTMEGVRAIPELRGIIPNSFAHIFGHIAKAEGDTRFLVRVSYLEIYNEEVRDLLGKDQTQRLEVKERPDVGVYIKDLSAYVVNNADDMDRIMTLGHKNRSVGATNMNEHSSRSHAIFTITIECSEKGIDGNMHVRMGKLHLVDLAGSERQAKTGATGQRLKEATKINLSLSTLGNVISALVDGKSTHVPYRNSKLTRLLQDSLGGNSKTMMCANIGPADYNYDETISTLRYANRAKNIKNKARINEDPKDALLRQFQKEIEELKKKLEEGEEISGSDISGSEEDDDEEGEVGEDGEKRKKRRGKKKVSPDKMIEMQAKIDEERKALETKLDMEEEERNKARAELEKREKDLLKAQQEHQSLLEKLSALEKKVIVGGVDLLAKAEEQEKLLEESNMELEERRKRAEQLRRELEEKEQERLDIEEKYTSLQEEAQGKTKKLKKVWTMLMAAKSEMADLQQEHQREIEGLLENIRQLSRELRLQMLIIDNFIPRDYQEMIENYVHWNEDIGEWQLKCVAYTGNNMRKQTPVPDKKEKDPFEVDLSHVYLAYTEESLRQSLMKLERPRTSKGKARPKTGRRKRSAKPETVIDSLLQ", "log2 ratio of iodoacetamide-alkyne labeling": "0.962 (inactive)"}
